The panel holds about 83,000 compounds, 20% with a hit somewhere; the sample as a whole holds those more often.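 For each line, cells grew in 96-well plates with the test compound present at a single concentration for 48 hours.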 A number with no mark means an inactive call. Active and inactive are the calls of the source. Rule for the calls: active = growth percent below 10; inactive = the rest.

Among the test systems are SK-MEL-2 melanoma; EKVX NSCLC; SN12C renal; UO-31 renal; TK-10 renal; ACHN renal; CAKI-1 renal; A498 renal; CCRF-CEM leukemia; MOLT-4 leukemia; SR leukemia; RPMI-8226 leukemia; OVCAR-8 ovarian; OVCAR-5 ovarian; OVCAR-4 ovarian; SK-OV-3 ovarian; IGROV1 ovarian; OVCAR-3 ovarian; NCI/ADR-RES ovarian; HS 578T breast.
What all share (assay): NCI-60 one-dose screen, 48 h (100 = growth as untreated, 0 = no growth, -100 = all killed)
Common to all, as to settings: 10 µM unless noted

For the compound `CS(=O)(=O)c1ccc(-n2nc(C(=O)NCc3ccccc3)cc2-c2ccc(Cl)cc2)cc1`, the growth is 92.9% with SK-MEL-2 melanoma; 68% in the assay on EKVX NSCLC; 80.8% in the assay on SN12C renal; 56.5% with UO-31 renal; 104% with TK-10 renal; 91.3% with ACHN renal. In addition, the growth with CAKI-1 renal is 76.1%; in the assay on A498 renal, 124%; in the assay on CCRF-CEM leukemia, 58.6%; in the assay with MOLT-4 leukemia it was 59.4%; in the assay with SR leukemia, 76.7%; in the assay with RPMI-8226 leukemia it was 56.8%. The growth with OVCAR-8 ovarian was 89.9%; in the assay with OVCAR-5 ovarian, 105%; in the assay with OVCAR-4 ovarian it was 71%; in the assay with SK-OV-3 ovarian, 104%; with IGROV1 ovarian it was 95.9%; with OVCAR-3 ovarian it was 99.7%. The growth in the assay with NCI/ADR-RES ovarian was 83.9%.
As to `Cc1ccc(C(=O)Nc2cccc(C(=O)NC(=S)Nc3ccc(S(N)(=O)=O)cc3)c2)cc1`, the growth with SK-MEL-2 melanoma was 82.7%; in the assay with EKVX NSCLC, 88.2%; with SN12C renal it was 76.8%; with UO-31 renal it was 69.4%; in the assay on TK-10 renal it was 104%; in the assay with ACHN renal, 69.3%. For the same compound, the growth in the assay on CAKI-1 renal was 49.5%; in the assay on A498 renal it was 109%; in the assay with CCRF-CEM leukemia, 84.5%; in the assay on MOLT-4 leukemia it was 59.2%; in the assay on SR leukemia it was 79.7%; in the assay with RPMI-8226 leukemia, 82.2%. The growth with OVCAR-8 ovarian was 51.1%; with OVCAR-5 ovarian, 91.5%; in the assay with OVCAR-4 ovarian, 31.6%; in the assay with SK-OV-3 ovarian, 77%; with OVCAR-3 ovarian, 78.8%; with HS 578T breast it was 63.8%. Moreover, the growth with NCI/ADR-RES ovarian is 84.8%.
Regarding `COc1cccc(-c2ccc(/C=N/NC(=O)c3[nH]c4ccc(Br)cc4c3-c3ccccc3)s2)c1`, the growth in the assay with SK-MEL-2 melanoma is -3.93% (active); in the assay with EKVX NSCLC, 17.9%; in the assay with SN12C renal, 0.265% (active); with UO-31 renal it was 19.9%; with TK-10 renal, 8.47% (active); in the assay on ACHN renal, 7.04% (active). For the same compound, the growth in the assay on CAKI-1 renal is 9.77% (active); in the assay on A498 renal, 63.2%; in the assay on CCRF-CEM leukemia, 16%; in the assay with MOLT-4 leukemia, 6.82% (active); with SR leukemia it was 6.57% (active); with RPMI-8226 leukemia, -22.9% (active). The growth with OVCAR-8 ovarian is 0.0466% (active); in the assay with OVCAR-5 ovarian, -5.23% (active); with OVCAR-4 ovarian, 31.7%; in the assay with SK-OV-3 ovarian, 22.1%; with IGROV1 ovarian, 8.09% (active); in the assay on OVCAR-3 ovarian, -40.5% (active). For the same compound, in the assay with NCI/ADR-RES ovarian, the growth is -50.1% (active).
For `COc1ccc(C(=O)/C=C/c2ccc3c(c2)OCCO3)cc1S(N)(=O)=O`, the growth in the assay with SK-MEL-2 melanoma was 114%; in the assay with EKVX NSCLC, 84.8%; in the assay with SN12C renal, 68.6%; with UO-31 renal, 48.5%; with TK-10 renal it was 95.6%; in the assay on ACHN renal, 69.6%. For the same compound, the growth in the assay on CAKI-1 renal was 85.6%; with A498 renal, 109%; in the assay with CCRF-CEM leukemia it was 91%; in the assay with MOLT-4 leukemia it was 37.4%; with SR leukemia, 17.6%; in the assay on RPMI-8226 leukemia it was 59.2%. The growth was 40.7% with OVCAR-8 ovarian; 105% with OVCAR-5 ovarian; 83.3% in the assay on OVCAR-4 ovarian; 99% in the assay on SK-OV-3 ovarian; 63.6% in the assay on IGROV1 ovarian; 68.1% in the assay on OVCAR-3 ovarian. In the assay on NCI/ADR-RES ovarian, the growth was 53.1%.
Turning to `CN1C(=O)/C(=C\C(=O)c2cc3ccccc3oc2=O)c2ccccc21`, the growth in the assay on SK-MEL-2 melanoma was 65.1%; in the assay on EKVX NSCLC, 63.6%; in the assay with SN12C renal, 66.3%; in the assay on UO-31 renal, 53.6%; with TK-10 renal it was 98%; with ACHN renal, 25.3%. Besides, the growth in the assay with CAKI-1 renal was 65.2%; in the assay with A498 renal it was 160%; with CCRF-CEM leukemia, 43.4%; in the assay on MOLT-4 leukemia it was 50.4%; in the assay with SR leukemia, 38%; in the assay on RPMI-8226 leukemia it was 62.3%. Also, the growth in the assay with OVCAR-8 ovarian is 47.3%; with OVCAR-5 ovarian it was 84.3%; in the assay with OVCAR-4 ovarian it was 74.8%; in the assay with SK-OV-3 ovarian it was 80.8%; in the assay on IGROV1 ovarian, 82.3%; in the assay with OVCAR-3 ovarian, 51.8%. Besides, in the assay with NCI/ADR-RES ovarian, the growth is 53.3%.
As to `Nc1cc(-c2c[nH]c3ccc(Br)cc23)nc2cc(-c3c[nH]c4ccccc34)nn12`, the growth with SK-MEL-2 melanoma is -66.8% (active); in the assay with EKVX NSCLC, -67.5% (active); with SN12C renal, -66.3% (active); in the assay on UO-31 renal it was -54% (active); in the assay with TK-10 renal, -57.3% (active); with ACHN renal it was -35.5% (active). Also, the growth in the assay with CAKI-1 renal is -48.6% (active); in the assay with A498 renal, -77.3% (active); in the assay on CCRF-CEM leukemia, -13.8% (active); in the assay on MOLT-4 leukemia, 3.76% (active); with SR leukemia, 7.93% (active); in the assay with RPMI-8226 leukemia, 0.137% (active). Moreover, the growth in the assay on OVCAR-8 ovarian is -54.1% (active); in the assay with OVCAR-5 ovarian, -72.7% (active); in the assay with OVCAR-4 ovarian it was -5.21% (active); with SK-OV-3 ovarian, -43.6% (active); with IGROV1 ovarian it was -77.1% (active); in the assay with OVCAR-3 ovarian, -34% (active). Also, the growth in the assay on NCI/ADR-RES ovarian was -17.9% (active).
With `CCOc1ccc2[nH]c(=O)c(C(c3nnnn3CC3CCCO3)N3CCN(Cc4ccccc4)CC3)cc2c1` (configuration not stated), the growth in the assay on SK-MEL-2 melanoma was 102%; with EKVX NSCLC it was 86.9%; with SN12C renal it was 88.2%; in the assay on UO-31 renal, 99.9%; in the assay with TK-10 renal, 114%; with ACHN renal, 61.2%. The growth was 76.3% with CAKI-1 renal; 76% in the assay with A498 renal; 93.7% in the assay on CCRF-CEM leukemia; 101% with MOLT-4 leukemia; 111% in the assay on SR leukemia; 99.1% in the assay with RPMI-8226 leukemia. For the same compound, the growth was 84.2% in the assay with OVCAR-8 ovarian; 97% in the assay with OVCAR-5 ovarian; 94.9% in the assay with OVCAR-4 ovarian; 79.3% in the assay with SK-OV-3 ovarian; 100% in the assay with OVCAR-3 ovarian; 20.1% in the assay with HS 578T breast. Besides, the growth in the assay on NCI/ADR-RES ovarian was 90.1%.
Take `Cc1ccc(O)cc1Nc1nc(SCCN2CCOCC2)nc2c1cnn2CC(Cl)c1ccc(Br)cc1` (configuration not stated): the growth with SK-MEL-2 melanoma is -35.9% (active); with EKVX NSCLC, 21%; with SN12C renal, 20%; with UO-31 renal it was 6.07% (active); with TK-10 renal, 17.8%; in the assay on ACHN renal, 1.87% (active). In addition, the growth is -31.5% (active) in the assay on CAKI-1 renal; 29.3% with A498 renal; 5.71% (active) with CCRF-CEM leukemia; -24.6% (active) in the assay with MOLT-4 leukemia; -29.4% (active) in the assay on SR leukemia; 16.8% in the assay on RPMI-8226 leukemia. Moreover, the growth was 20.7% in the assay on OVCAR-8 ovarian; 18.8% in the assay with OVCAR-5 ovarian; 32.3% in the assay on OVCAR-4 ovarian; 43.9% in the assay on SK-OV-3 ovarian; 26.5% in the assay on OVCAR-3 ovarian; -25.8% (active) in the assay on HS 578T breast. For the same compound, in the assay on NCI/ADR-RES ovarian, the growth was 7.37% (active).

The values are drawn from PubChem BioAssay (NCI).
